SMILES strings stand for the structures. Results filed as inconclusive are left out. Activity calls are given as the source filed them. Unless noted, the call rests on the fitted dose curve; in most records, active means well fitted curve in the direction sought with a large enough effect; inconclusive means small, poorly fitted or top-dose-only effect, or another doubt; inactive means no such curve, though single readings can be large; an effect the other way counts as inactive or inconclusive.

A short description of test [1]: qHTS Assay for Identification of Small Molecule Inducers of Hypoxia Response (AID 2120; active means well fitted curve in the direction sought with a large enough effect in the signal ratio, with a control signal flat, not every such curve was filed as active; the % refers to the signal ratio). The procedure, abridged:
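HRE-beta-lactamase reporter in CellSensor HRE-bla ME-180 cells, 2500 cells/well in Opti-MEM with 0.5% dialyzed FBS; compounds tested as titration series, 17 h at 37 degrees C. CCF4 substrate 2.5 h at room temperature; AC50 from 460/530 nm ratio.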

A short description of test [2]: Cytometric Cell-Based qHTS for Inhibitors of the mTORC1 Signaling Pathway in MEF (Tsc2-/-, p53-/-) Cells (AID 2660).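 Further: percent of cells above a phospho-rpS6 to PI ratio cutoff in each well.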 The method, boiled down: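 Tsc2-/-, p53-/- MEFs (empty vector) exposed to compound 24 h at 37 C, fixed, stained with Alexa-488 anti-phospho-rpS6 Ser235/236 and propidium iodide. Acumen laser scanning; phospho-S6/PI ratio thresholded against 7.5 nM rapamycin, reported as % positive cells.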
For orientation: In qHTS, concentration-response curves come from the screen itself.

The nature of test [3]: High Content Imaging Cell-Based qHTS for Inhibitors of the mTORC1 Signaling Pathway in MEF (Tsc2-/-, p53-/-) Cells (AID 2666).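 Further: percent of cells scored positive for phospho-rpS6 Ser235/236 immunostaining by imaging.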 As to conditions: at 38.3 µM (top of the series). The method, boiled down: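 Read-out: % positive cells per well, with thresholds from highest- and lowest-signal wells, based on phospho-rpS6 (Ser235/236) intensity normalized to Hoechst nuclear stain. Cells: Tsc2-/-, p53-/- MEFs carrying empty vector; compound 24 hrs, 37 degree Celsius.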

Test [4] can be described thus: Cytometry Cell-Based qHTS for Inhibitors of the mTORC1 Signaling Pathway in MEF cells (AID 2668).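 Further: Tsc2-/- p53-/- mouse embryonic fibroblasts stably re-expressing wild-type Tsc2; percent cells positive for phospho-rpS6 Ser235/236 relative to propidium iodide stain.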 The procedure, abridged:
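Pathway inhibition in WT Tsc2-rescued Tsc2-/-, p53-/- MEFs is measured as the Alexa-488 phospho-rpS6 to propidium iodide intensity ratio after 24 hrs of compound at 37 degree Celsius. PI-stained cell number gives viability.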

Test [5] has as its target Ubiquitin carboxyl-terminal hydrolase 2 (Homo sapiens) (UniProt O75604). As to the kind of experiment: qHTS Validation Assay for Inhibitors of Ubiquitin-specific Protease USP2a Using CHOP2 as the Reporter (AID 463106). The procedure, abridged:
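USP2 core (10nM final) was preincubated with compound for 30min at RT in 20mM Tris-HCl pH 8.0, 2mM CaCl2, 2mM beta-mercaptoethanol, 0.05% CHAPS. Ub-CHOP2 and reporter substrate (25nM each) were added, and fluorescence (Ex 485/Em 531nm) was read after 60min.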

The target of test [6] is DNA polymerase III PolC-type (Bacillus subtilis (strain 168)) (UniProt P13267). As to the kind of experiment: qHTS Validation Assay for the Inhibitors of DNA Replication in Gram-Positive Bacteria (AID 485295).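 Further: reconstituted holoenzyme with PolC plus beta clamp SSB and primase; PicoGreen fluorescence of double-stranded DNA made on primed circular M13 template.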 The procedure, abridged: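 Primed replication of single-stranded M13Gori by a four-protein B. subtilis holoenzyme is measured at room temperature. Double-stranded product is quantified by PicoGreen fluorescence after an EDTA stop; inhibition is scaled between DMSO and EDTA controls.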
Chain of DNA polymerase III PolC-type (Bacillus subtilis (strain 168)) (P13267 whole entry, looked up): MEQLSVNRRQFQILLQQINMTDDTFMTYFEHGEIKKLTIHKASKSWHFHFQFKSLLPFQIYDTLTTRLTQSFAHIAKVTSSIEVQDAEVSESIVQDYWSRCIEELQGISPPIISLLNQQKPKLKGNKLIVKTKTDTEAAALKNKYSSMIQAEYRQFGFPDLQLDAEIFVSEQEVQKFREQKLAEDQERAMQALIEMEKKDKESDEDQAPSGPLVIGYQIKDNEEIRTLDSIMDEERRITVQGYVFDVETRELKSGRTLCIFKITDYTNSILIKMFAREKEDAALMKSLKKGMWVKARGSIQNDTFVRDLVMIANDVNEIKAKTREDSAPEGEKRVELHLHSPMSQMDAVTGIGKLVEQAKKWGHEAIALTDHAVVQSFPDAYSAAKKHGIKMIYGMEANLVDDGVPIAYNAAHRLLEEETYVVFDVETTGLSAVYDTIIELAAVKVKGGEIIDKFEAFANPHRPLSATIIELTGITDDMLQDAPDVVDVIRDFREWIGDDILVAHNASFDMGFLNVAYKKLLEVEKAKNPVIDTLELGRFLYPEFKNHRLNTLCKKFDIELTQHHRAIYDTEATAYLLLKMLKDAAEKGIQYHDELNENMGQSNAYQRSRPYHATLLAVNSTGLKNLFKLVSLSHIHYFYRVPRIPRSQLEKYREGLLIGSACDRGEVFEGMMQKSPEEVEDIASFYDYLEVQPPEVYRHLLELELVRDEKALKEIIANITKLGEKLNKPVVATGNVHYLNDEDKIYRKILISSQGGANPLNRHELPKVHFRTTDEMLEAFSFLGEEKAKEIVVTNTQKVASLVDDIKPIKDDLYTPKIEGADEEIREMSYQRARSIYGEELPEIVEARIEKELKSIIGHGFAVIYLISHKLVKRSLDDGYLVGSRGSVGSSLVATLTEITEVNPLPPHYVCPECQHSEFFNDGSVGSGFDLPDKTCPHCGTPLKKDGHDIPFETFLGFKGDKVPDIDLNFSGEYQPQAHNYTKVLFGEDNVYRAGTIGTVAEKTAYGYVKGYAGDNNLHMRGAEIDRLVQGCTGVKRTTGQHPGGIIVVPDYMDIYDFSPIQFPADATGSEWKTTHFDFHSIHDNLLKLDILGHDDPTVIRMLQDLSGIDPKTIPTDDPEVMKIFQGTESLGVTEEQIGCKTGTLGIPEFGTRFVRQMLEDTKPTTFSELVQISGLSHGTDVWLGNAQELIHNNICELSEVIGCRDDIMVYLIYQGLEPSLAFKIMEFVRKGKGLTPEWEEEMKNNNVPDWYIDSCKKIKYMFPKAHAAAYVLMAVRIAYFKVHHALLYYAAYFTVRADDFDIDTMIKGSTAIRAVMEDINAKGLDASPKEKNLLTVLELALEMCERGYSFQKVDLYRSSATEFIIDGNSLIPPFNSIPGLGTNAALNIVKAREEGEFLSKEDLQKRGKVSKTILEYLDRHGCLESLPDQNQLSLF

Test [7] addresses Tumor susceptibility gene 101 protein (Homo sapiens) (UniProt Q99816). As to the kind of experiment: qHTS Validation Assay for Iinhibitors of HIV-1 Budding by Blocking the Interaction of PTAP/TSG101 (AID 485342; calls by dose curve). The method, boiled down:
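Fluorescence anisotropy measured PTAP-Tsg101 interaction. Final concentrations were 10 uM protein domain and 50 nM labeled peptide, equilibrated 20 min at room temperature.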

Test [8] is described as follows: qHTS Validation Assay to Find Inhibitors of Chronic Active B-Cell Receptor Signaling (AID 485345; active means well fitted curve in the direction sought with a large enough effect in the main read-out, with a control signal flat, not every such curve was filed as active). The procedure, abridged: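 TMD8 ABC-DLBCL cells with dox-inducible green luciferase–IκBα fusion and red native luciferase; compounds 46 uM–3 nM, 4 h at 37C with doxycycline in 0.5% FBS IMDM. Green/red ratio normalized to basal and 10 uM MG-132.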
In test [9] the target is Beta-2 adrenergic receptor (Homo sapiens) (UniProt P07550). The test can be described thus: qHTS validation assay of beta-arrestin-biased ligands of beta2-adrenergic receptor (AID 485366). The procedure, abridged:
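Tango cells expressing recombinant beta2-AR and beta-arrestin with tTA-driven luciferase, in DMEM with 1% FBS. Compounds were titrated up to 46 microM for 18 hr at 37 degrees C. Luminescence was read 15 min after substrate; curves were fitted and class-assigned.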

For test [10], the target named is ATP-dependent 6-phosphofructokinase (Trypanosoma brucei brucei) (UniProt O15648). As to the kind of experiment: qHTS Validation Assay to Find Inhibitors of T. brucei phosphofructokinase (AID 485368). The method, boiled down: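 Activity was read as ADP production by luminescence (ADP-Glo) after 45 min at room temperature. The enzyme was 1.25nM PFK in 0.1M TEA pH 8.0 with 0.5 mM F6P, 0.1mM ATP and 5 mM MgCl2. Compounds were titrated up to 57 uM and % activity normalized to no-enzyme and full-enzyme controls.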
Chain of ATP-dependent 6-phosphofructokinase (Trypanosoma brucei brucei) (O15648 whole entry, looked up): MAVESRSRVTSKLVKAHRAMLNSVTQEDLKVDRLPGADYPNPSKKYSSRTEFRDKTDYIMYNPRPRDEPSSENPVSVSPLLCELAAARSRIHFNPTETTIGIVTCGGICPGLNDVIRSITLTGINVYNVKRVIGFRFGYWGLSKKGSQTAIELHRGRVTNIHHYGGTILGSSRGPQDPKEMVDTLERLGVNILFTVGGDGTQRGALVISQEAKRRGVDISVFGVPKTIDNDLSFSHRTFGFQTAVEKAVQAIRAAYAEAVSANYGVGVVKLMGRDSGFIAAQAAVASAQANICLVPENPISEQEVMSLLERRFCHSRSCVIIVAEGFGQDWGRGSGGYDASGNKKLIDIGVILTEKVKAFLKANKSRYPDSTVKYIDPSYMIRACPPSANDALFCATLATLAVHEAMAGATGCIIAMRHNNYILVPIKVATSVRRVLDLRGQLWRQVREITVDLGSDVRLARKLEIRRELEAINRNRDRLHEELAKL

Test [11] concerns the target Thioredoxin reductase 1, cytoplasmic (Rattus norvegicus) (UniProt O89049). As to the kind of experiment: qHTS Assay for Substrates of Mammalian Selenoprotein Thioredoxin Reductase 1 (TrxR1) (AID 488772).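 Further: NADPH fluorescence in the first read after selenite addition and not the 8 min delta; a drop in NADPH fluorescence below the no-compound background marks a TrxR1 substrate.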 The procedure, abridged: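 Quantitative HTS in Tris-HCl buffer at pH 7.5 with EDTA and Tween-20, using rat TrxR1, 400 uM NADPH and 400 uM selenite (final). A fall in initial NADPH fluorescence relative to background marked substrate behaviour.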

The nature of test [12]: qHTS for differential inhibitors of proliferation of Plasmodium falciparum line HB3 (AID 1886).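 Further: parasites grown with compound for 72 h before SYBR Green readout.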 As to conditions: Potency: Plasmodium falciparum HB3 proliferation inhibition.
The target in test [13] is Ferritin light chain (Equus caballus) (UniProt P02791). As to the kind of experiment: qHTS Validation Assay for Identification of Novel General Anesthetics (AID 2323). The procedure, abridged:
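Apoferritin from horse spleen (10 uM) was mixed with 1-aminoanthracene at 50% saturation in PBS, then compounds were added. After 10 min at room temperature, fluorescence was read (ex 380 nm, em 535 nm) and normalized to free-probe and complex controls.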

Test [14] deals with ATP-dependent DNA helicase Q1 (Homo sapiens) (UniProt P46063). The test can be described thus: qHTS Validation Assay for Inhibitors of RecQ-Like Dna Helicase 1 (RECQ1) (AID 2353). The method, boiled down: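 50 nM RECQ1T1 preincubated 15 min with compound in Tris pH 8.0 buffer with MgCl2, DTT, Tween-20 and 2.5 ug/ml poly(dI-dC); started with 200 nM TAMRA/BHQ-2 forked duplex and 2 mM ATP. Unwinding read as fluorescence (525/598 nm), two reads 2 h apart.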
Chain of ATP-dependent DNA helicase Q1 (Homo sapiens) (P46063 whole entry, looked up): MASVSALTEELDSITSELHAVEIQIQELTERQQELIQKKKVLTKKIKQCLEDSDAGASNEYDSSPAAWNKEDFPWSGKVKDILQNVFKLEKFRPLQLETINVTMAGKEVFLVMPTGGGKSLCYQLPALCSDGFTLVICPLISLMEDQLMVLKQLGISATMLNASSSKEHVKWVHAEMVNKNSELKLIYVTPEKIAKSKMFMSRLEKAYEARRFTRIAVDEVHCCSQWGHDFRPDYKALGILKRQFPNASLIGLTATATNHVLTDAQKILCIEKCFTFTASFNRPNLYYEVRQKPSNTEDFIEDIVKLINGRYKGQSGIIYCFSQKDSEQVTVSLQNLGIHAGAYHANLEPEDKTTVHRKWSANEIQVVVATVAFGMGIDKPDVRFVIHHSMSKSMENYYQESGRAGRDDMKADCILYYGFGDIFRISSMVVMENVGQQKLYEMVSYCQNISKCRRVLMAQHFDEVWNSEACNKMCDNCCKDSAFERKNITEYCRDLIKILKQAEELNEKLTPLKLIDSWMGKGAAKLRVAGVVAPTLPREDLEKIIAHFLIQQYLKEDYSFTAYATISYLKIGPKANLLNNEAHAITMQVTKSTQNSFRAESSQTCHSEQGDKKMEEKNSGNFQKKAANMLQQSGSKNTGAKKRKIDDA

Test [15] has as its target RecQ-like DNA helicase BLM (Homo sapiens) (UniProt P54132). The test can be described thus: qHTS Validation Assay for Inhibitors of Bloom's syndrome helicase (BLM) (AID 2364). The procedure, abridged: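 BLM 50 nM in 25 mM Tris-HCl pH 8.0, 5 mM NaCl, 2 mM MgCl2, 1 mM DTT, 0.01% Tween-20, 2.5 ug/ml poly(dI-dC); 15 min cpd preinc, RT. Start: 200 nM forked DNA + 2 mM ATP (final). TAMRA read, 2 reads 2 h apart.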

The nature of test [16]: Validation screen for small molecules that induce DNA re-replication in MCF 10A normal breast cells (AID 463097). Further: nearly all actives have a fitted effect of over 60% in size. Further: potency means the concentration at half of the fitted maximal effect. The procedure, abridged:
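DNA re-replication was detected as a rise in nuclei with elevated Hoechst fluorescence after a 48 hr compound exposure of MCF 10A cells at 37 C.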

The nature of test [17]: Quantitative high throughput screen for delayed death inhibitors of the malarial parasite plastid, 96 hour incubation (AID 488745). Further: nearly all actives have a fitted effect of over 70% in size. The method, boiled down: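 P. falciparum carrying an integrated firefly luciferase reporter, grown in erythrocytes (2% hematocrit, 0.1% parasitemia final) in RPMI 1640/0.5% Albumax, was exposed to compound for 96 h (two generations) at 37 C, 5% CO2. Luminescence decrease indicated growth inhibition.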

Test [18] in a line: Quantitative high throughput screen for delayed death inhibitors of the malarial parasite plastid, 48 hour incubation (AID 488752). Further: nearly all actives have a fitted effect of over 65% in size. The procedure, abridged:
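Erythrocytes infected with P. falciparum carrying an integrated firefly luciferase reporter (2% hematocrit, 0.1% parasitemia final) were exposed to compounds in RPMI 1640/0.5% Albumax for 48 h at 37 C, 5% CO2. Growth inhibition was scored as reduced luminescence.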

A short description of test [19]: qHTS for differential inhibitors of proliferation of Plasmodium falciparum line W2 (AID 1883).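 Further: potency means the concentration at half of the fitted maximal effect; parasites grown with compound for 72 h before lysis and staining.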 As to conditions: Potency: Plasmodium falciparum W2 proliferation inhibition.
A short description of test [20]: qHTS Assay for Modulators of Human Peripheral Myelin Protein 22 (PMP22) Expression/Activity (AID 1967; active means well fitted curve in the direction sought with a large enough effect in the signal ratio; the % refers to the signal ratio). The method, boiled down: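 Quantitative HTS in a mouse Schwann cell line expressing dual click beetle luciferases: Pmp22 promoter (green) and control EF-alpha promoter (red). After 24h treatment, corrected green/red signal ratio gave %Activity relative to untreated cells.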

Chain of Beta-2 adrenergic receptor (Homo sapiens) (P07550 whole entry, looked up): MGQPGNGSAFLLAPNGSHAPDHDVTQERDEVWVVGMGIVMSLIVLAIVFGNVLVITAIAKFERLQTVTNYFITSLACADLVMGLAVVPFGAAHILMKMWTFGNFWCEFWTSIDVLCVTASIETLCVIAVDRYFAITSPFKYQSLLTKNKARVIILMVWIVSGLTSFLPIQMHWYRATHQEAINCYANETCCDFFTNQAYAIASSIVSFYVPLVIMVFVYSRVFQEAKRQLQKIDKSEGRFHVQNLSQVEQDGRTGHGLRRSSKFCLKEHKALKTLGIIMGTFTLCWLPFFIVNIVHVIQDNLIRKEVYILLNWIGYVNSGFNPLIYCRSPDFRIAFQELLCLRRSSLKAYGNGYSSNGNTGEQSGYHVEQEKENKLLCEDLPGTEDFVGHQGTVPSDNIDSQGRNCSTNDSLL
Chain of Thioredoxin reductase 1, cytoplasmic (Rattus norvegicus) (O89049 whole entry, looked up): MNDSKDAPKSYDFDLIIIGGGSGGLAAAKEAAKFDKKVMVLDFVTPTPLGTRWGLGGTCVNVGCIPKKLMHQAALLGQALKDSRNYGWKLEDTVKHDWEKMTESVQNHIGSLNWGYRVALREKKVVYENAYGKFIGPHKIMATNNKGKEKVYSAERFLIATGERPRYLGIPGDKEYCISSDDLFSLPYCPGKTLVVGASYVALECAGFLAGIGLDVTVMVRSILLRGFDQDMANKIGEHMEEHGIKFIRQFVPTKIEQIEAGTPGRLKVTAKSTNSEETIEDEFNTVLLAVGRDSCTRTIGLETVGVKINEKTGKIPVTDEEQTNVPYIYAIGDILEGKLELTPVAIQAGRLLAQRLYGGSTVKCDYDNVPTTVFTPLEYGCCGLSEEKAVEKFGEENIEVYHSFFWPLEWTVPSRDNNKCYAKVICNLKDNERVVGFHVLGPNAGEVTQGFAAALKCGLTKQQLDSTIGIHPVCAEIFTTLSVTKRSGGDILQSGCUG
Chain of Tumor susceptibility gene 101 protein (Homo sapiens) (Q99816 whole entry, looked up, the tested form may be a part): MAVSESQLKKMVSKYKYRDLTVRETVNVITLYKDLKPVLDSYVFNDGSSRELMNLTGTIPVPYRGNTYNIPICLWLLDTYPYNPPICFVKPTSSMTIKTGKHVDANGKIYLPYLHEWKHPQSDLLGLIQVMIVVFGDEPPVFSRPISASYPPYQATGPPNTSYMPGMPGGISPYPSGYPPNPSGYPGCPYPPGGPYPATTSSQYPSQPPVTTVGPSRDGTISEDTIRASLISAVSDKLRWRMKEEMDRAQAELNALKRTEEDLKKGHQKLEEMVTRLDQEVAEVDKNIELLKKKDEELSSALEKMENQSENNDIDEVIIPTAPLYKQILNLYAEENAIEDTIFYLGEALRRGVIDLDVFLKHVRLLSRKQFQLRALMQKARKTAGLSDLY
Chain of Ubiquitin carboxyl-terminal hydrolase 2 (Homo sapiens) (O75604 whole entry, looked up): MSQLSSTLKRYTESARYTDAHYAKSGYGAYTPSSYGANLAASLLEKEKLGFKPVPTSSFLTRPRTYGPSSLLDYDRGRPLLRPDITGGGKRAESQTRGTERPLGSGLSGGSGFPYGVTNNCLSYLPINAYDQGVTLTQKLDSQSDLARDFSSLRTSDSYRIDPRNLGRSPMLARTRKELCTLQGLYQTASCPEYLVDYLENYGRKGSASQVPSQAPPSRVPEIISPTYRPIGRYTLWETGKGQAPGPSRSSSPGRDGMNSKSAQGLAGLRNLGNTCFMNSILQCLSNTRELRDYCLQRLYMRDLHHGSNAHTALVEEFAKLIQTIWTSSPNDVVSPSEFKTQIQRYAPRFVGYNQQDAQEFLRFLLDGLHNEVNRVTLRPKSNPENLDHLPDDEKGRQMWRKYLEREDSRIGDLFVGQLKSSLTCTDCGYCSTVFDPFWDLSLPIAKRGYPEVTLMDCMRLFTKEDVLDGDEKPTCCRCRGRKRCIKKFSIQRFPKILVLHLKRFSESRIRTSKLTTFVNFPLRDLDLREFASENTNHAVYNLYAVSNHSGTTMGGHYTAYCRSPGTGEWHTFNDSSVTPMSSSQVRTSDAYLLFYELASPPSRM
Chain of Ferritin light chain (Equus caballus) (P02791 2-175 limits assumed): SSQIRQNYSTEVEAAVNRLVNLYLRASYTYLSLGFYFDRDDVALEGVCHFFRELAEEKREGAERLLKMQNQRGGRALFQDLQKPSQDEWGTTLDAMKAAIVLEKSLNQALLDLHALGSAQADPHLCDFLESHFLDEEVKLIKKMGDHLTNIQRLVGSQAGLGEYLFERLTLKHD

As for `CCCC(=O)c1cc(O)c(O)cc1O`, the call in test [1] was inactive.
On the same count and under the same terms, next, `CC(C)(C)c1ccc(O)c(O)c1`: “inactive”; `OCc1c[nH]c2ccccc12`: “inactive”.
As for `CCN(CC)CCNC(=O)c1ccc(NS(C)(=O)=O)cc1`, the compound was called inactive in test [2], in [3], in test [4], in test [5], in [6] and in test [7]. Besides, the call in test [8], in test [9] and in test [11] was inactive. Further, the Potency result in test [10] is “inactive”.
For the compound `COC(=O)C1=CO[C@@H](O)[C@@H]2C(CO)=CC[C@H]12`, the compound was classed as inactive in test [2], in test [3], in test [4], in test [5], in [6] and in test [7]. Moreover, the outcome in [8] and in test [9] was inactive. Further, the Potency entry in test [10] was “inactive”.
With `CCCCC(CC)COC(=O)c1ccccc1C(=O)O` (stereo unspecified), in [1], the call was inactive.
In the case of `C[C@]12CCC(=O)C=C1CC[C@@H]1[C@@H]2[C@@H](O)C[C@@]2(C)[C@H]1CC[C@]2(O)C(=O)COC(=O)CCC(=O)O`, the Potency result in test [12], in test [16], in [17] and in test [18] was “inactive” each time. For the same compound, the compound was classed as inactive in [13], in [14] and in test [15].
For the compound `Brc1ccc([C@H]2CN3CCSC3=N2)cc1`, the Potency is 7.94 µM (active) in test [19] and 7.08 µM (active) in test [16]. Also, the result in test [20], in test [14], in test [2], in [3], in test [4] and in [5] was inactive. The compound was classed as inactive in test [6], in test [7], in test [8], in test [9] and in test [11]. Besides, the Potency result in test [10], in test [17] and in [18] was “inactive” each time.
In the case of `COc1cc(C=O)ccc1O`, in test [1], the outcome was inactive.
Take `O=C1NC(=O)/C(=C/c2ccc3c(c2)OC(F)(F)O3)S1`: the result in [2], in test [3], in [4], in test [5], in [6] and in test [7] was inactive. The result in test [9] and in test [11] was inactive. Also, the Potency result in test [10] is “inactive”.

For the origin of these results see PubChem BioAssay (NCATS).
